Among the data in PubChem BioAssay AID651638 (Johns Hopkins Ion Channel Center, 2012) are ratio percent of control values, retold here.

Molecules are shown by their SMILES. Out of some 2,400 compounds screened, about 2,400 (100%) were called active.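 The calls were made as follows: active = ratio percent of control, averaged over triplicates, above buffer control mean plus 5 SD (cut at about 64% in these data); inactive = the rest.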 So high a share suggests a set chosen from earlier hits. The list is a sample of the results.

Potassium channel subfamily K member 3 (Homo sapiens), sequence (O14649 whole entry, looked up): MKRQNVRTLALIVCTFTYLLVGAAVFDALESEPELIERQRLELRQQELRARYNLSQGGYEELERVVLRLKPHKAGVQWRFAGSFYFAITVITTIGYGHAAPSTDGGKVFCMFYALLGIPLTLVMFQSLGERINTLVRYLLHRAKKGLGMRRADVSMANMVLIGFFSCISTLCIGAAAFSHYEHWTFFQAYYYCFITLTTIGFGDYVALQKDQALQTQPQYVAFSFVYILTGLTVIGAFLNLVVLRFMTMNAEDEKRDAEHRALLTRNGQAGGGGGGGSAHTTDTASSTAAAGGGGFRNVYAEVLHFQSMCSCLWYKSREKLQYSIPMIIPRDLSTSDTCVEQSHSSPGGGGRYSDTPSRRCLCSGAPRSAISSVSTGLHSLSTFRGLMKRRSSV

This assay has as its target Potassium channel subfamily K member 3 (Homo sapiens) (UniProt O14649). Put plainly: retest of human KCNK3 channel inhibitors, confirmation, CHO cells, FluxOR thallium flux, triplicate (AID 651638).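 Also: ratio is the fluorescence rise from min to max over baseline after thallium stimulus.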 As to conditions: FluxOR fluorescence, at 10 µM, active compounds read high.
As for `COc1ccccc1C1=NCc2nnc(CSC)n2-c2ccc(Cl)cc21`, the ratio percent of control is 54.7% (active).

Consider `CCCCCCN=C(CC)c1c(O)n(CCCC)c(=O)[nH]c1=O`, for which the ratio percent of control was 129% (active). On to `CCOC(=O)C1SC2(C(F)(F)C(F)F)CC1(O)c1c(c(OC)c3occc3c1OC)O2` (stereo not drawn), for which the ratio percent of control is 112% [0% buffer, 100% carvedilol maximal block] (active).
